Laboratory results taken from the supplement of paper PMC10849652.
Targets with a hit are over-represented here; the source holds about 7,900 in all. About 0.6% of all pairs of compound and target were hits.

What was measured:
Test in all cases: log2 fold change, soluble protein after heating vs DMSO (PISA); higher = thermal stabilisation; K562 cells, 10 uM, 30 min; active = over 0.2 and 3.5 SD of the protein, either way, in both replicates (recomputed)
saracatinib = compound: CN1CCN(CCOc2cc(OC3CCOCC3)c3c(Nc4c(Cl)ccc5c4OCO5)ncnc3c2)CC1 [saracatinib]
Summary of the method: (§1)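 Quantification of soluble protein used TMTpro 16plex LC-MS/MS, with channel sums equalised. Samples were the supernatant after 21,000xg for 90 min of pooled aliquots from K562 cells (2×10^6 cells/mL) treated with 10 μM compound for 30 min, heated for 3 min over 48°C-58°C, and extracted in PBS with 0.5% NP-40 at 4°C. Values, from duplicates, describe thermal stability against control samples on a log2 fold-change scale.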

sotrastaurin = compound: CN1CCN(c2nc(C3=C(c4c[nH]c5ccccc45)C(=O)NC3=O)c3ccccc3n2)CC1 [sotrastaurin]
Summary of the method: as §1

alvocidib = compound: CN1CC[C@H](c2c(O)cc(O)c3c(=O)cc(-c4ccccc4Cl)oc23)[C@H](O)C1 [alvocidib]
Summary of the method: as §1

Tubastatin A = compound: CN1CCc2c(c3ccccc3n2Cc2ccc(C(=O)NO)cc2)C1 [Tubastatin A]
Summary of the method: as §1

[1] = compound: CNC(=O)C1=CC=CC=C1NC2=NC(=NC=C2Cl)NC3=C(C=C(C=C3)N4CCOCC4)OC
Summary of the method: as §1

defactinib = compound: CNC(=O)c1ccc(Nc2ncc(C(F)(F)F)c(NCc3nccnc3N(C)S(C)(=O)=O)n2)cc1 [defactinib]
Summary of the method: as §1

rucaparib = compound: CNCc1ccc(-c2[nH]c3cc(F)cc4c3c2CCNC4=O)cc1 [rucaparib]
Summary of the method: as §1

[2] = compound: CNc1nc(-c2ccc3c(N)n[nH]c3c2)cc(N2C[C@@H](C(=O)NC3CCCCC3)CC[C@H]2C)n1
Summary of the method: as §1

encorafenib = compound: COC(=O)N[C@@H](C)CNc1nccc(-c2cn(C(C)C)nc2-c2cc(Cl)cc(NS(C)(=O)=O)c2F)n1 [encorafenib]
Summary of the method: as §1

[3] = compound: COC(=O)[C@H](CCSC)NC(=O)C1=C(C=C(C=C1)NC[C@H](CS)N)C2=CC=CC=C2
Summary of the method: as §1

[4] = compound: COC1=CC=C(C=C1)CN2C=CC3=C2C=C(C=C3)C(=O)NO
Summary of the method: as §1

filanesib = compound: CON(C)C(=O)N1N=C(c2cc(F)ccc2F)S[C@@]1(CCCN)c1ccccc1 [filanesib]
Summary of the method: as §1

zotarolimus = compound: CO[C@H]1C[C@@H]2CC[C@@H](C)[C@@](O)(O2)C(=O)C(=O)N2CCCC[C@H]2C(=O)O[C@H]([C@H](C)C[C@@H]2CC[C@H](n3cnnn3)[C@H](OC)C2)CC(=O)[C@H](C)/C=C(\C)[C@@H](O)[C@@H](OC)C(=O)[C@H](C)C[C@H](C)/C=C/C=C/C=C/1C [zotarolimus]
Summary of the method: as §1

idasanutlin = compound: COc1cc(C(=O)O)ccc1NC(=O)[C@@H]1N[C@@H](CC(C)(C)C)[C@](C#N)(c2ccc(Cl)cc2F)[C@H]1c1cccc(Cl)c1F [idasanutlin]
Summary of the method: as §1

alisertib = compound: COc1cc(Nc2ncc3c(n2)-c2ccc(Cl)cc2C(c2c(F)cccc2OC)=NC3)ccc1C(=O)O [alisertib]
Summary of the method: as §1

[5] = compound: COc1cc2nc(-c3cc(F)ccc3O)nc(N[C@@H]3CNC[C@H]3C(C)(C)O)c2cc1OC
Summary of the method: as §1

gefitinib = compound: COc1cc2ncnc(Nc3ccc(F)c(Cl)c3)c2cc1OCCCN1CCOCC1 [gefitinib]
Summary of the method: as §1

[6] = compound: COc1cccc2cc(-c3nc([C@H]4CC[C@H](C(=O)O)CC4)n4ncnc(N)c34)[nH]c12
Summary of the method: as §1

lapatinib = compound: CS(=O)(=O)CCNCc1ccc(-c2ccc3ncnc(Nc4ccc(OCc5cccc(F)c5)c(Cl)c4)c3c2)o1 [lapatinib]
Summary of the method: as §1

pictilisib = compound: CS(=O)(=O)N1CCN(Cc2cc3nc(-c4cccc5[nH]ncc45)nc(N4CCOCC4)c3s2)CC1 [pictilisib]
Summary of the method: as §1

Measured: log2 fold change

QKI (UniProt Q96PU8)
inactive: saracatinib -0.004 | sotrastaurin -0.001 | alvocidib -0.106 | Tubastatin A 0.062 | [1] -0.044 | rucaparib -0.006 | [2] -0.036 | encorafenib -0.036 | [3] 0.004 | [4] -0.004 | filanesib -0.004 | zotarolimus -0.026 | idasanutlin -0.032 | alisertib -0.077 | [5] -0.079 | gefitinib 0.019 | [6] 0.011 | lapatinib -0.007 | pictilisib -0.032
active: defactinib -0.23

PDE4DIP isoform 4 (UniProt Q5VU43)
UniProt Q5VU43, sequence (Q5VU43 whole entry, looked up): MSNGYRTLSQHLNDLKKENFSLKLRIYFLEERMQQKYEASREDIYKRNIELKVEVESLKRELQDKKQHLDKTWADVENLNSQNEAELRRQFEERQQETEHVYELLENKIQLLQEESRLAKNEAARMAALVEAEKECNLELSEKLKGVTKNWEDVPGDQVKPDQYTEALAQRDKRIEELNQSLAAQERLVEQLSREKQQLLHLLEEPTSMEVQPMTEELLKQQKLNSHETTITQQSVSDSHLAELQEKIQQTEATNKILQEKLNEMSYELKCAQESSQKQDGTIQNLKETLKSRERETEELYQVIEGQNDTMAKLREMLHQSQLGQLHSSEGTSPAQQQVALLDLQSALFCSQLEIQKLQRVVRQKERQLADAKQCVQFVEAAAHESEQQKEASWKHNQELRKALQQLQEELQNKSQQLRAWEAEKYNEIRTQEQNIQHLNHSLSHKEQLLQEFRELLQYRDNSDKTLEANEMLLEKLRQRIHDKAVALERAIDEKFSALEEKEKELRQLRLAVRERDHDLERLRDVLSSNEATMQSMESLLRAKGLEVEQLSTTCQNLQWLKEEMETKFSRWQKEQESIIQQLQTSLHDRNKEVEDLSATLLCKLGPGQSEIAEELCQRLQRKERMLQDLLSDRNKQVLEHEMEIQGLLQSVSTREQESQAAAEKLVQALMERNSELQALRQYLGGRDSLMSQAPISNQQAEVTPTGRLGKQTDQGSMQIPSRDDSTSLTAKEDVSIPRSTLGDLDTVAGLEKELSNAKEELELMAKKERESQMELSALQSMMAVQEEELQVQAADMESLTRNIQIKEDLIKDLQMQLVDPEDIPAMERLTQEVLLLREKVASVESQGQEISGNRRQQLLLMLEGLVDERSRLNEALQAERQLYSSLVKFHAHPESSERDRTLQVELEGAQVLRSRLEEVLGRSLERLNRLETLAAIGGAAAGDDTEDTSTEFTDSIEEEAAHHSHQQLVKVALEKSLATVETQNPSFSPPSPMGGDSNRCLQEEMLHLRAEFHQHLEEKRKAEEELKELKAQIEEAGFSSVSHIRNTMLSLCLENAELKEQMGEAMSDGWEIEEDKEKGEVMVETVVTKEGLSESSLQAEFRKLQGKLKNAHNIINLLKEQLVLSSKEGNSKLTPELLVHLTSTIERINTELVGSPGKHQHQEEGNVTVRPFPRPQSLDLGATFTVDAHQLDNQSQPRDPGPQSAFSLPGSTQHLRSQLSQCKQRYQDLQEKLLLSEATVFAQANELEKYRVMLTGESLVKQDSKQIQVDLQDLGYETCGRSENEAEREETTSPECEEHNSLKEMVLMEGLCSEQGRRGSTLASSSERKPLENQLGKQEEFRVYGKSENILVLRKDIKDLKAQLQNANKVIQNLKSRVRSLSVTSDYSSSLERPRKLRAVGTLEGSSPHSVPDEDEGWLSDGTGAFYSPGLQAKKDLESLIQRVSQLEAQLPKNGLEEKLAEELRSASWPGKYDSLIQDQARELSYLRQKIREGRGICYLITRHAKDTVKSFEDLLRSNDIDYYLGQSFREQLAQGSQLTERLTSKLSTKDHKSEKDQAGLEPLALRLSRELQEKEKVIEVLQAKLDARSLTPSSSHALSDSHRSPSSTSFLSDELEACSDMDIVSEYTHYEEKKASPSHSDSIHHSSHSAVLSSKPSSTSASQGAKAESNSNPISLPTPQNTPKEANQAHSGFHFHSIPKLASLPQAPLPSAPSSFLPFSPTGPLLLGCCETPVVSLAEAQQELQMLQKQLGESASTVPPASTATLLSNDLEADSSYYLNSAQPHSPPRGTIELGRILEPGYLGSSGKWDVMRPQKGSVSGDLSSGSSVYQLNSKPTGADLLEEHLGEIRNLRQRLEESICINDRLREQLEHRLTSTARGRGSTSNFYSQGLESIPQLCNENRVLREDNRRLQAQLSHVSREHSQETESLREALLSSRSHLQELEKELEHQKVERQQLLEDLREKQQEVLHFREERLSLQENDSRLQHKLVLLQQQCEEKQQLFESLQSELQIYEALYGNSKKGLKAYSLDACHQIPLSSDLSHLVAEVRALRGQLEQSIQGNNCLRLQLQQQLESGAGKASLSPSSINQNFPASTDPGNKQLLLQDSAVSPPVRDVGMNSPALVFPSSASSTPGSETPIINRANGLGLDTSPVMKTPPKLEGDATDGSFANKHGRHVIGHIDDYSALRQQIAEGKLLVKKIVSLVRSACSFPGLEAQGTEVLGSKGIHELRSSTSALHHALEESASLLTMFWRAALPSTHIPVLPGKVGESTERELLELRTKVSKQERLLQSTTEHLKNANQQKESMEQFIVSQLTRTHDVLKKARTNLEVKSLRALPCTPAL
inactive: saracatinib -0.028 | sotrastaurin -0.064 | alvocidib 0.017 | Tubastatin A 0.064 | [1] -0.065 | defactinib 0.021 | rucaparib -0.057 | [2] 0.007 | encorafenib -0.015 | [3] 0.035 | [4] 0.113 | filanesib -0.057 | zotarolimus -0.046 | idasanutlin 0.055 | alisertib -0.102 | [5] 0.024 | gefitinib 0.024 | [6] -0.022 | lapatinib -0.005 | pictilisib 0.042

PTP4A1 (UniProt Q93096)
UniProt Q93096, sequence (Q93096 whole entry, looked up): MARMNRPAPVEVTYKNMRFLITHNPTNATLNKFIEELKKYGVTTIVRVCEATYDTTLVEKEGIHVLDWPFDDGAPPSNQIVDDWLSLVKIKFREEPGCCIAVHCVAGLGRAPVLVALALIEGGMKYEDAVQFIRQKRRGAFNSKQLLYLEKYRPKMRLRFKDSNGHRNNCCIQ
active: alvocidib -0.34 | defactinib -0.447 | [5] -0.267
inactive: saracatinib -0.058 | sotrastaurin 0.061 | Tubastatin A 0.036 | [1] 0.02 | rucaparib -0.038 | [2] 0.04 | encorafenib -0.027 | [3] 0.029 | [4] 0.009 | filanesib -0.088 | zotarolimus 0.05 | idasanutlin 0.089 | alisertib -0.129 | gefitinib 0.033 | [6] 0.04 | lapatinib 0.024 | pictilisib 0.068

PPIL2 (UniProt Q13356)
inactive: saracatinib -0.02 | sotrastaurin -0.096 | alvocidib -0.093 | Tubastatin A 0.069 | [1] -0.023 | defactinib -0.194 | rucaparib 0.073 | [2] 0.067 | encorafenib 0.047 | [3] -0.065 | [4] 0.035 | filanesib 0.012 | zotarolimus 0.05 | idasanutlin -0.032 | alisertib 0.01 | [5] 0.131 | gefitinib 0.076 | [6] -0.023 | lapatinib -0.02 | pictilisib 0.028

PSMD11 (UniProt O00231)
UniProt O00231, sequence (O00231 whole entry, looked up): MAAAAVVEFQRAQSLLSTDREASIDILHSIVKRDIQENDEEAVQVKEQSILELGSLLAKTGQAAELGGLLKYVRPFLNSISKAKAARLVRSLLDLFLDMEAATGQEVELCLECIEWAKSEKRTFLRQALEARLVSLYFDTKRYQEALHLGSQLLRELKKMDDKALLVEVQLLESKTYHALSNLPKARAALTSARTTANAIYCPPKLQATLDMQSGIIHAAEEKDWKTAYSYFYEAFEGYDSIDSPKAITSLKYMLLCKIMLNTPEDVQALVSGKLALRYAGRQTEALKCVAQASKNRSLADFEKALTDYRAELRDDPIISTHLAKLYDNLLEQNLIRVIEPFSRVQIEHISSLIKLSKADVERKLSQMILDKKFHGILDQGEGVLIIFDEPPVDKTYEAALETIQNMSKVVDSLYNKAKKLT
inactive: saracatinib -0.065 | sotrastaurin -0.051 | alvocidib 0.051 | Tubastatin A 0.077 | [1] 0.013 | defactinib 0.059 | rucaparib 0.039 | [2] 0.041 | encorafenib 0.042 | [3] -0.05 | [4] 0.018 | filanesib -0.011 | zotarolimus 0.028 | idasanutlin 0.004 | alisertib -0.058 | [5] -0.052 | gefitinib -0.043 | [6] -0.071 | lapatinib 0.086 | pictilisib 0.003

PDLIM7 (UniProt Q9NR12)
UniProt Q9NR12, sequence (Q9NR12 whole entry, looked up): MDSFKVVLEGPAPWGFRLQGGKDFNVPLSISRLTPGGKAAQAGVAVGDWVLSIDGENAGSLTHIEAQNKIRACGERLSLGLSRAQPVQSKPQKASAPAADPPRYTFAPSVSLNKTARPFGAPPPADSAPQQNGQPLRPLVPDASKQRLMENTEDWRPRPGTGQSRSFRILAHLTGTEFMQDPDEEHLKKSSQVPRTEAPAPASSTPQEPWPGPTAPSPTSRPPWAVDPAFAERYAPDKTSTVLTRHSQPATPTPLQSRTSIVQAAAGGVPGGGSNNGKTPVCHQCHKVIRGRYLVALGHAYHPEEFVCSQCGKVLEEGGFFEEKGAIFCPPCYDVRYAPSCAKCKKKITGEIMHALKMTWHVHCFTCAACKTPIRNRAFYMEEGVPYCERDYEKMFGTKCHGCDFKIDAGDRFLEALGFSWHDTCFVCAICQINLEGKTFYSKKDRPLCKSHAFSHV
inactive: saracatinib 0.002 | sotrastaurin 0.016 | alvocidib -0.032 | Tubastatin A -0.022 | [1] -0.014 | defactinib -0.083 | rucaparib 0.002 | [2] -0.013 | encorafenib 0.021 | [3] -0.021 | [4] 0.055 | filanesib 0.014 | zotarolimus 0.014 | idasanutlin -0.042 | alisertib -0.06 | [5] 0.03 | gefitinib -0.104 | [6] 0.012 | lapatinib 0.012 | pictilisib -0.046

PARN (UniProt O95453)
inactive: saracatinib -0.013 | sotrastaurin -0.008 | alvocidib -0.118 | Tubastatin A -0.017 | [1] 0.02 | defactinib -0.141 | rucaparib 0.079 | [2] -0.022 | encorafenib 0.04 | [3] 0.014 | [4] 0.001 | filanesib -0.015 | zotarolimus -0.009 | idasanutlin -0.028 | alisertib 0.001 | [5] 0.051 | gefitinib -0.009 | [6] 0.04 | lapatinib -0.028 | pictilisib -0.036

PHAX (UniProt Q9H814)
inactive: saracatinib 0.013 | sotrastaurin 0.001 | alvocidib -0.15 | Tubastatin A 0.003 | [1] -0.028 | defactinib -0.138 | rucaparib -0.031 | [2] -0.037 | encorafenib -0.034 | [3] 0.037 | [4] -0.01 | filanesib 0.045 | zotarolimus 0.004 | idasanutlin 0.018 | alisertib -0.057 | [5] -0.09 | gefitinib 0.007 | [6] 0.032 | lapatinib 0.039 | pictilisib 0.002

PARL (UniProt Q9H300)
UniProt Q9H300, sequence (Q9H300 whole entry, looked up): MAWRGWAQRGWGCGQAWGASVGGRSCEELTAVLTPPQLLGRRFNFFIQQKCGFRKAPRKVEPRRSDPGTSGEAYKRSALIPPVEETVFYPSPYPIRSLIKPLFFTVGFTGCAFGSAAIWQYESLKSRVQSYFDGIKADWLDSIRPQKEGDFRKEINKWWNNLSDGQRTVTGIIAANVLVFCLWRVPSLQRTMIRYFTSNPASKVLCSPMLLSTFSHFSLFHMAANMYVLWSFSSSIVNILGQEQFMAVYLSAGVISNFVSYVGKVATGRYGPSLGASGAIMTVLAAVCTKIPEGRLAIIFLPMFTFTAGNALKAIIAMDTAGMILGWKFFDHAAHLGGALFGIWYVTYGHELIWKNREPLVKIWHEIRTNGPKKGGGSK
inactive: saracatinib 0.056 | sotrastaurin 0.019 | alvocidib 0.026 | Tubastatin A -0.053 | [1] 0.025 | defactinib -0.011 | rucaparib -0.005 | [2] -0.052 | encorafenib 0.029 | [3] 0.015 | [4] -0.061 | filanesib -0.091 | zotarolimus -0.034 | idasanutlin -0.068 | alisertib -0.016 | [5] -0.2 | gefitinib 0.038 | [6] 0.08 | lapatinib 0.04 | pictilisib 0.011

PPP4R3B (UniProt Q5MIZ7)
inactive: saracatinib -0.008 | sotrastaurin -0.05 | alvocidib -0.11 | Tubastatin A 0.022 | [1] 0.057 | defactinib -0.023 | rucaparib -0.065 | [2] -0.033 | encorafenib 0.014 | [3] 0.003 | [4] -0.01 | filanesib -0.004 | zotarolimus 0.014 | idasanutlin -0.039 | alisertib 0.048 | [5] 0 | gefitinib -0.034 | [6] -0.034 | lapatinib 0.047 | pictilisib 0.076

PSMD12 (UniProt O00232)
inactive: saracatinib -0.024 | sotrastaurin -0.029 | alvocidib 0.026 | Tubastatin A 0.04 | [1] 0.033 | defactinib 0.048 | rucaparib 0.014 | [2] 0.054 | encorafenib 0.031 | [3] -0.032 | [4] -0.015 | filanesib 0.047 | zotarolimus 0.013 | idasanutlin -0.025 | alisertib -0.096 | [5] -0.07 | gefitinib -0.018 | [6] -0.067 | lapatinib 0.096 | pictilisib -0.059

POLR2D (UniProt O15514)
inactive: saracatinib 0.064 | sotrastaurin 0.015 | alvocidib 0.22 | Tubastatin A -0.064 | [1] -0.114 | defactinib 0.165 | rucaparib 0.056 | [2] 0.026 | encorafenib 0.003 | [3] -0.038 | [4] 0.02 | filanesib 0.009 | zotarolimus -0.029 | idasanutlin -0.083 | alisertib -0.159 | [5] -0.021 | gefitinib -0.001 | [6] 0.043 | lapatinib 0.017 | pictilisib -0.026

PRPF31 (UniProt Q8WWY3)
UniProt Q8WWY3, sequence (Q8WWY3 whole entry, looked up): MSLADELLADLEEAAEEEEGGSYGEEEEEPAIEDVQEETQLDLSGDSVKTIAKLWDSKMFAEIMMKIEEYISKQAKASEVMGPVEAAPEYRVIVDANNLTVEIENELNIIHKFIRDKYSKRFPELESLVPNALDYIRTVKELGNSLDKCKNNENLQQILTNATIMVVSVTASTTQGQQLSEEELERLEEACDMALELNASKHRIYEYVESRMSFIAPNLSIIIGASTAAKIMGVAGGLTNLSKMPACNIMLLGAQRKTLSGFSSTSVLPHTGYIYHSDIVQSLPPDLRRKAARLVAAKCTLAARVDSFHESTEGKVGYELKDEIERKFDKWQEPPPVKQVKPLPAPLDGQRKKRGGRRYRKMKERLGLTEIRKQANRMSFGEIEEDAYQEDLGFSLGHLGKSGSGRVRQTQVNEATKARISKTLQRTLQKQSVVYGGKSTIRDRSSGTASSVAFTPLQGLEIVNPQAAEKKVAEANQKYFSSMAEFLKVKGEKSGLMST
active: defactinib -0.456
inactive: saracatinib -0.093 | sotrastaurin -0.15 | alvocidib -0.193 | Tubastatin A 0.144 | [1] -0.033 | rucaparib -0.068 | [2] 0.033 | encorafenib 0.011 | [3] -0.037 | [4] 0.07 | filanesib 0.006 | zotarolimus -0.028 | idasanutlin -0.053 | alisertib 0.081 | [5] -0.393 | gefitinib 0.003 | [6] 0.024 | lapatinib 0.061 | pictilisib 0.139

PCBP2 isoform 3 (UniProt Q15366)
inactive: saracatinib -0.023 | sotrastaurin -0.084 | alvocidib -0.148 | Tubastatin A 0.025 | [1] -0.032 | defactinib -0.187 | rucaparib 0.041 | [2] 0.013 | encorafenib 0.075 | [3] -0.058 | [4] 0.138 | filanesib -0.031 | zotarolimus 0.048 | idasanutlin -0.064 | alisertib 0.012 | [5] -0.092 | gefitinib 0.011 | [6] 0.002 | lapatinib 0.003 | pictilisib -0.013

PRIM2 (UniProt P49643)
UniProt P49643, sequence (P49643 whole entry, looked up): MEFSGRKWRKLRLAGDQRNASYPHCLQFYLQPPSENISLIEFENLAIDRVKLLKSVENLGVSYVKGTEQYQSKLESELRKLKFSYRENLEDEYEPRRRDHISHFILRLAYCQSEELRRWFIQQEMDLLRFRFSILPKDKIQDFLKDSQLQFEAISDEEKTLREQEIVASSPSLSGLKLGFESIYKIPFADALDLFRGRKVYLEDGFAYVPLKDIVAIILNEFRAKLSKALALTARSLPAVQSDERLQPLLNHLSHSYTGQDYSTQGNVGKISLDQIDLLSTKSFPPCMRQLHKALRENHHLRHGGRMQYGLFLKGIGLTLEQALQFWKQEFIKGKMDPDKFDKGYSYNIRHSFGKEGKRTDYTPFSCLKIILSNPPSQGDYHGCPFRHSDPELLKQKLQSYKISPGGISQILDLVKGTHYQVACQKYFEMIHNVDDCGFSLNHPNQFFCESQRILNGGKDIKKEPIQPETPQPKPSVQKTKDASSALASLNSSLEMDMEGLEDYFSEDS
inactive: saracatinib -0.013 | sotrastaurin -0.192 | alvocidib -0.132 | Tubastatin A 0.024 | [1] 0.009 | defactinib -0.127 | rucaparib 0.001 | [2] 0.018 | encorafenib 0.052 | [3] -0.055 | [4] 0.044 | filanesib -0.139 | zotarolimus -0.132 | idasanutlin 0.03 | alisertib -0.042 | [5] 0.063 | gefitinib 0.069 | [6] -0.033 | lapatinib -0.005 | pictilisib 0.086

POM121 (UniProt Q96HA1)
inactive: saracatinib -0.043 | sotrastaurin -0.024 | alvocidib 0.023 | Tubastatin A 0.083 | [1] 0.126 | defactinib 0.045 | rucaparib 0.069 | [2] 0 | encorafenib 0.075 | [3] -0.002 | [4] -0.03 | filanesib 0.055 | zotarolimus -0.018 | idasanutlin 0.146 | [5] -0.027 | gefitinib -0.002 | lapatinib -0.01 | pictilisib 0.003
